Results: ChEMBL document CHEMBL3988442, “University of Dundee, Small-Polar-MMV Screening Library” (2021)
For some of these results: Entries with a potency or affinity are not part of this list.

Legend:
Design in all cases: scale not given: direction of the effect not stated beside the values
[1] = target: Protein translocase subunit SecA (Escherichia coli (strain K12)) (UniProt P10408); test: Assay to Identify E. coli SecA ATPase Inhibitors; assay type: functional; conditions: 30 µM
[2] = target: T1, Ubiquitin-activating enzyme e1, putative (Leishmania donovani (strain BPK282A1)) (UniProt E9BSI1); test: Leishmania donovani Ubiquitin Activating Enzyme (LdE1); assay type: functional; conditions: 30 µM
T1 sequence (whole entry): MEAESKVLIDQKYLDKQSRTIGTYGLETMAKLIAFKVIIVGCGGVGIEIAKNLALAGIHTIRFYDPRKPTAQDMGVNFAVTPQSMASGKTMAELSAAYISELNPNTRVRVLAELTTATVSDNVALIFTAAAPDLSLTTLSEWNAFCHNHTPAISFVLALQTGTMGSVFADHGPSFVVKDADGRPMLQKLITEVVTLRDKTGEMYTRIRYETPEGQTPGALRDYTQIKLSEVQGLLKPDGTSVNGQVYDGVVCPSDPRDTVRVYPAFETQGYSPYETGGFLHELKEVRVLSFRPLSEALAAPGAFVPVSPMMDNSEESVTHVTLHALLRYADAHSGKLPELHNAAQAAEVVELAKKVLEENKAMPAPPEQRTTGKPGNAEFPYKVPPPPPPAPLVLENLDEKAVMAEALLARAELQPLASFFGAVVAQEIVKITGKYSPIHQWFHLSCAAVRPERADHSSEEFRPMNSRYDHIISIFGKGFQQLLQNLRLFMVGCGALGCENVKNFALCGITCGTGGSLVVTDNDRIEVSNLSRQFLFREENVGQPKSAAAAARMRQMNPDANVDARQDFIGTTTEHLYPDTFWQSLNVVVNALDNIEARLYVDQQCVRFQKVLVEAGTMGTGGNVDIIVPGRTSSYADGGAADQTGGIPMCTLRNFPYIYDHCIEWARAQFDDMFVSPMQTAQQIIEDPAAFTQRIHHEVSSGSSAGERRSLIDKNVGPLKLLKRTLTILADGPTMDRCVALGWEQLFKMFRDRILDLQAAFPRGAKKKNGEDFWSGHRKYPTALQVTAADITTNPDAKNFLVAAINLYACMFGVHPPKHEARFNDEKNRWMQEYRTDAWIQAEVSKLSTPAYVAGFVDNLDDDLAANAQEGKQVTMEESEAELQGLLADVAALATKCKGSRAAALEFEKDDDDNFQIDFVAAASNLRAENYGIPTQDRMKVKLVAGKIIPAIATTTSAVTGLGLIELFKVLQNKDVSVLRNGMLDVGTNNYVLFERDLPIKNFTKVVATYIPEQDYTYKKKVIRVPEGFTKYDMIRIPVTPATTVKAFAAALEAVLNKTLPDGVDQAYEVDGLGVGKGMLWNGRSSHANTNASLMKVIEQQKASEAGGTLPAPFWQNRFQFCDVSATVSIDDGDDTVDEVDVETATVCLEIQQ

[3] = target: AMP-activated protein kinase, AMPK (Homo sapiens) (UniProt P54646+O43741+P54619+Q9UGJ0+Q9Y478+Q13131+Q9UGI9); test: AMP-dependent Kinase enzyme assay. An in vitro enzyme assay that detects ADP turnover that is directly proportional to AMPK activity. This uses naive AMPK that is activated during the assay with MK-8722; assay type: functional; conditions: 30 µM
[4] = target: Sialic acid-binding Ig-like lectin 9 (Homo sapiens) (UniProt Q9Y336); test: Hs-Siglec9 ALPHAscreen SOP 20170721; conditions: 10 µM
Chain of Sialic acid-binding Ig-like lectin 9 (Homo sapiens) (Q9Y336 whole entry): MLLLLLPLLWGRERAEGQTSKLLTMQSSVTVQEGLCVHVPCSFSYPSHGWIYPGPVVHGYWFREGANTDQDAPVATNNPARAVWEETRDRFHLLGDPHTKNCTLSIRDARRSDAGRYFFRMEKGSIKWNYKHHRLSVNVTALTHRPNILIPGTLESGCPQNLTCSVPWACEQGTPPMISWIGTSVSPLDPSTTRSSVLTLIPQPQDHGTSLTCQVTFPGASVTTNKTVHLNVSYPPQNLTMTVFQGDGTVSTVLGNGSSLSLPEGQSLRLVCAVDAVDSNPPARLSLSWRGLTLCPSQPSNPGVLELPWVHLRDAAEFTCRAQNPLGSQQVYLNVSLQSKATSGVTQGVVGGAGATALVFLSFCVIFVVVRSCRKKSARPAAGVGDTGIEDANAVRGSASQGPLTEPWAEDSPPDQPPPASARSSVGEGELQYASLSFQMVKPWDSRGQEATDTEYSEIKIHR

[5] = test system: Trypanosoma cruzi; test: Trypanosoma cruzi phosphomannomutase and mannose-1-phosphate guanylyltransferase assay; assay type: functional; conditions: 10 µM
[6] = target: T2, Arginase-2, mitochondrial (Homo sapiens) (UniProt P78540); test: in vitro enzyme assay to detect the production of urea directly proportional to the activity of Arginase II; assay type: functional; conditions: 33.3 µM; also: in the data most compounds retested in dose-response had high values
T2 sequence (whole entry): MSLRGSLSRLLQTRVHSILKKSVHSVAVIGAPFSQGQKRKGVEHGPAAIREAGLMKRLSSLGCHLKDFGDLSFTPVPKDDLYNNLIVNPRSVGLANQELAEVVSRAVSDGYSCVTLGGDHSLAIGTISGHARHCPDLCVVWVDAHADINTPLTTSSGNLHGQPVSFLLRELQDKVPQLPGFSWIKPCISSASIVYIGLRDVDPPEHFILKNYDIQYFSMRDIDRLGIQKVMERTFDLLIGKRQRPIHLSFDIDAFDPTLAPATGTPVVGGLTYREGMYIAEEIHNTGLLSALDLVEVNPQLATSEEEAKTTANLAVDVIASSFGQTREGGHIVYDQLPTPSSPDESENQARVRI

[7] = target: T3, Proteasome subunit beta (Trypanosoma cruzi) (UniProt O96673); test: Trypanosoma cruzi proteasome chymotrypsin-like activity (TcProtChymo) assay.; also: in the data most compounds retested in dose-response had high values; assay type: functional; conditions: 9.37 µM
T3 sequence (whole entry): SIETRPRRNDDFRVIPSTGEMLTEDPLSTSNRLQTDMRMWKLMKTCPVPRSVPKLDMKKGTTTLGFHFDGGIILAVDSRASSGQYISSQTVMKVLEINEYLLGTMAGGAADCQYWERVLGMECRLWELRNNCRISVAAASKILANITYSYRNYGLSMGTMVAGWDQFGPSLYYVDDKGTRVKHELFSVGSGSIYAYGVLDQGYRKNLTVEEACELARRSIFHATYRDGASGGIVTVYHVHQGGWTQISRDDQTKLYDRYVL

[8] = organism: Homo sapiens; test: To identify inhibition of the IFN signalling (Jak-Stat) pathway via expression of an eGFP reporter gene under the control of an IFN-stimulated response element (ISRE) containing MxA promoter.; assay type: functional; conditions: 30 µM
[9] = target: T4, Tyrosyl-tRNA synthetase, putative (Trypanosoma cruzi (strain CL Brener)) (UniProt Q4DSP6); test: Trypanosoma cruzi tyrosyl tRNA synthetase (TcYRS) _High Tyrosine SOP; assay type: functional; conditions: 30 µM; also: in the data most compounds retested in dose-response had high values
T4 sequence (whole entry): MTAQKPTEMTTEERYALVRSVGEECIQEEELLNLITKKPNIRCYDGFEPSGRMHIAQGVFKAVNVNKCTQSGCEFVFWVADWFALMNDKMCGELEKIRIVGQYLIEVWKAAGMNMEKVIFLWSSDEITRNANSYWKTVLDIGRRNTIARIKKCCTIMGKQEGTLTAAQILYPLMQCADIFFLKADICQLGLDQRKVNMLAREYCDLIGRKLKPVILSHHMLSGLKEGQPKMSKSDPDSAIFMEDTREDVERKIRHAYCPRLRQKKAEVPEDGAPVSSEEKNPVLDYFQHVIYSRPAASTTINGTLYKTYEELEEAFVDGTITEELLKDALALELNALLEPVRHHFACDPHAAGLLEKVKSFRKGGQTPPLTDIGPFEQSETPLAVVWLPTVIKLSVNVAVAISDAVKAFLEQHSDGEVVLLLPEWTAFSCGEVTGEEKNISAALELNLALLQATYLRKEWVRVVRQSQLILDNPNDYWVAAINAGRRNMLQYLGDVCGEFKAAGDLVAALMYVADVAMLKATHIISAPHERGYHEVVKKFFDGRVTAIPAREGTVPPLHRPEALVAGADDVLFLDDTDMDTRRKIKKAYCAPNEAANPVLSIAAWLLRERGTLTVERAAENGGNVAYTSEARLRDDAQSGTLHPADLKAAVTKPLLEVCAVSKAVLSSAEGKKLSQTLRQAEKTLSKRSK

[10] = target: T4, Tyrosyl-tRNA synthetase, putative (Trypanosoma cruzi (strain CL Brener)); test: Trypanosoma cruzi tyrosyl tRNA synthetase (TcYRS) SOP; assay type: functional; conditions: 30 µM
[11] = target: Chromo domain-containing protein 1 (Saccharomyces cerevisiae (strain ATCC 204508 / S288c) (Baker's yeast)) (UniProt P32657); test: ScCHD-1 Enzyme Inhibition Assay; assay type: functional; conditions: 30 µM; also: in the data most compounds retested in dose-response had high values
Chain of Chromo domain-containing protein 1 (Saccharomyces cerevisiae (strain ATCC 204508 / S288c) (Baker's yeast)) (P32657 whole entry, the tested form may be a part): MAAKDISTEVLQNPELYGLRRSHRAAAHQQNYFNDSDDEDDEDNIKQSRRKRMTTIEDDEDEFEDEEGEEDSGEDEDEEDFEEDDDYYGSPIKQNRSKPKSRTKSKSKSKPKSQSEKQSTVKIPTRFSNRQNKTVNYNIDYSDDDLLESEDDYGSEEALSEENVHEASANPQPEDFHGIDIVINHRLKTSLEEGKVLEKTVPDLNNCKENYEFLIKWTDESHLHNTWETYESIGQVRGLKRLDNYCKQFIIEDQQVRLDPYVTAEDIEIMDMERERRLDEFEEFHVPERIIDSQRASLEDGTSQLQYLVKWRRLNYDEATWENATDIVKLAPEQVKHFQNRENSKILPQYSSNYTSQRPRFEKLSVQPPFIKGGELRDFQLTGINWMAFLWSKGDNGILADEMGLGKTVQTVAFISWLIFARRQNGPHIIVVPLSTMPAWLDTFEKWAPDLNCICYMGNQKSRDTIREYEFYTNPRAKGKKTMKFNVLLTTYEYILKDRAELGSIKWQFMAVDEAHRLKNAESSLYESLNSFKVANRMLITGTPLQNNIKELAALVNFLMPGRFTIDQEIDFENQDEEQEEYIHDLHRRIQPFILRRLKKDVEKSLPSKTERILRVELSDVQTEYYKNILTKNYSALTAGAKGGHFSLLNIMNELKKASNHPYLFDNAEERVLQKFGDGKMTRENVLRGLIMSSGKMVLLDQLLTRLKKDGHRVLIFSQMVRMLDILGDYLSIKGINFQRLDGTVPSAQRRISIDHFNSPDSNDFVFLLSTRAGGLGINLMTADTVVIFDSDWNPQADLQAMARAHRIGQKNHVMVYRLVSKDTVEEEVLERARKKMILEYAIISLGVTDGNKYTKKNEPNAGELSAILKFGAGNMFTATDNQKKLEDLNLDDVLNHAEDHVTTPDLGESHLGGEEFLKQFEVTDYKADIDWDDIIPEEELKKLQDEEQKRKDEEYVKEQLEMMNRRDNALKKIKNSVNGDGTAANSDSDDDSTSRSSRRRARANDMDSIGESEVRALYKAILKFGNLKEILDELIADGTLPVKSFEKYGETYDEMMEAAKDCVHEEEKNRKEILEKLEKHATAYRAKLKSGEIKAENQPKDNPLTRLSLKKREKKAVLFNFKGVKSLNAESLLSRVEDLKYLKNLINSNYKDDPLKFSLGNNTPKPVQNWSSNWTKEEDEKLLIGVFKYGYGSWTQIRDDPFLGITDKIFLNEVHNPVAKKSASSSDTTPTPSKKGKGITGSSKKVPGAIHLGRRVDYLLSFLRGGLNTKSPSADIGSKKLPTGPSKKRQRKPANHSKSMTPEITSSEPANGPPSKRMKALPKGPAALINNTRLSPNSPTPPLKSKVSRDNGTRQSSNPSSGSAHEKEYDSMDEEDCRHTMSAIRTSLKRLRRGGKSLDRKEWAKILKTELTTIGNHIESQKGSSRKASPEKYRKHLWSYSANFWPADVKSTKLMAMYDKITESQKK

Chain of Protein translocase subunit SecA (Escherichia coli (strain K12)) (P10408 whole entry): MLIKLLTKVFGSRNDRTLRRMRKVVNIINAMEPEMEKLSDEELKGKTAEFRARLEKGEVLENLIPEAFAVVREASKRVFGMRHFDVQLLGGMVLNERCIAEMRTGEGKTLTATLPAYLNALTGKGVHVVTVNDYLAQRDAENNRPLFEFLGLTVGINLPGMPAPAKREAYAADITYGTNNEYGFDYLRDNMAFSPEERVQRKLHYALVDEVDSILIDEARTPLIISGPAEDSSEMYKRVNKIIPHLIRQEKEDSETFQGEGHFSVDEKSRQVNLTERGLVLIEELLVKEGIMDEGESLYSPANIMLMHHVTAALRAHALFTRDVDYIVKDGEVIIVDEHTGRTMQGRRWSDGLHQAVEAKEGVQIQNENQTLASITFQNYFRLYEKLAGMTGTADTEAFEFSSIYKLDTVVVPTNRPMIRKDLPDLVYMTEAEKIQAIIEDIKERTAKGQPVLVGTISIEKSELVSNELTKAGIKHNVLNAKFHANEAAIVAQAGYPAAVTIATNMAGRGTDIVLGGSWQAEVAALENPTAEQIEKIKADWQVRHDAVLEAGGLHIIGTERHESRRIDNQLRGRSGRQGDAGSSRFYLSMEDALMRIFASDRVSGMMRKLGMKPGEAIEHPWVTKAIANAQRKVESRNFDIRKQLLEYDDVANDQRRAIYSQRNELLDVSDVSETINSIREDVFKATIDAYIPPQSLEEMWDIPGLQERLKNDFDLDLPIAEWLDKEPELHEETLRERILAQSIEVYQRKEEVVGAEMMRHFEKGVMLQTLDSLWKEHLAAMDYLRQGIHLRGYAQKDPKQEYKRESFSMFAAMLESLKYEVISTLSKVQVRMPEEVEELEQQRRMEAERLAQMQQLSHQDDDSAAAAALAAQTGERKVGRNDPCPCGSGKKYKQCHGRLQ

Structure (SMILES) | Percent Effect [1] [%] | Percent Effect [2] [%] | Percent Effect [3] [%] | Percent Effect [4] [%] | Percent Effect [5] [%] | Percent Effect [6] [%] | Percent Effect [7] [%] | Percent Effect [8] [%] | Percent Effect [9] [%] | Percent Effect [10] [%] | Percent Effect [11] [%]
Cc1ccc(CC(=O)N2Cc3nccn3CC(Cn3cccn3)C2)cc1 (stereo unspecified) | 0.712 | 8.22 | -7.73 | 14.5 | 3.77 | 2.79 | 11.2 | 17.3 | 4.17 | 16.1 | -6.87
COCCNC(=O)c1cc2c(s1)CCN2C(=O)c1ccccc1 | -6.01 | 10.7 | -16.6 | 4.96 | 1.35 | -53.9 | 9.74 | -0.33 | 6.25 | 15 | 6.46
Cc1cccnc1NC(=O)C(C)Cn1nc(C(F)(F)F)cc1C (stereo unspecified) | -1.64 | -4 | 2.53 | 4.76 | -3.73 | -1.94 | 11.8 | -10.4 | 3.17 | 2.56 | -1.89
c1cn(Cc2nnc(C3CCN(C4CCOCC4)CC3)n2C2CC2)cn1 | -3.73 | 2.67 | -3.77 | -0.983 | -3.21 | 0 | 26.7 | 21.6 | 2.73 | 3.7 | -5.45
CC(C)C(C)NC(=O)Nc1ccc(CS(C)(=O)=O)cc1 (stereo unspecified) | -5.9 | 5.26 | 7.91 | 3.79 | 4.77 | -14.2 | 15.6 | 12.9 | -5.32 | 10.4 | -1.16
CS(=O)(=O)NCc1cnc2n1CCN(Cc1ccsc1)CC2 | 1.5 | 21.9 | -6.69 | 5.11 | -5.16 | -18 | 14.6 | 18.3 | 8.33 | 3.7 | 0.00549
Cc1nn(C)c2c(NCCCn3cccn3)ncnc12 | -1.47 | 9.33 | 2.34 | -1.8 | 3.34 | -3.35 | 21.6 | -12.4 | 2.12 | 15.4 | -7.78
c1ccc(N2CCOC3(CCCN(c4nncs4)C3)C2)nc1 (stereo unspecified) | -3.17 | 7.79 | 3.64 | 2.14 | -1.28 | 3.23 | 14.4 | -6.63 | 3.17 | 8.97 | -7.1
Cc1cnn(CC(C)NCc2csc(-c3cnn(C)c3)n2)c1 (stereo unspecified) | -0.0815 | 19 | -6.28 | -4.12 | -4.41 | 0.645 | 20.6 | 14 | 7.29 | -10.1 | -26.4
Cc1ncsc1C(=O)NCc1cccs1 | 0.275 | 16.2 | -1.61 | 5.83 | 0.464 | 0.185 | 14 | 21.8 | 6.93 | 23.2 | -4.46
CC(C)N(C)CCCNC(=O)c1cnc(-c2ccccc2)nc1 | -6.93 | 21.6 | 1.03 | 23.6 | 6.75 | 7.2 | 8.67 | -4.42 | 4.3 | 18.5 | -10.6
